# Reference: the supplement of paper PMC3334620
# The full ranking holds about 33,000 sequences; the median of “E-score (-0.5 to 0.5)” is about -0.012, and the highest 2% start at about 0.27. What follows is part of a selection rich in the highest values, with near analogues and random picks from the rest.
# Molecular target: T1, Vhr1 (UniProt P40522)
# T1 sequence: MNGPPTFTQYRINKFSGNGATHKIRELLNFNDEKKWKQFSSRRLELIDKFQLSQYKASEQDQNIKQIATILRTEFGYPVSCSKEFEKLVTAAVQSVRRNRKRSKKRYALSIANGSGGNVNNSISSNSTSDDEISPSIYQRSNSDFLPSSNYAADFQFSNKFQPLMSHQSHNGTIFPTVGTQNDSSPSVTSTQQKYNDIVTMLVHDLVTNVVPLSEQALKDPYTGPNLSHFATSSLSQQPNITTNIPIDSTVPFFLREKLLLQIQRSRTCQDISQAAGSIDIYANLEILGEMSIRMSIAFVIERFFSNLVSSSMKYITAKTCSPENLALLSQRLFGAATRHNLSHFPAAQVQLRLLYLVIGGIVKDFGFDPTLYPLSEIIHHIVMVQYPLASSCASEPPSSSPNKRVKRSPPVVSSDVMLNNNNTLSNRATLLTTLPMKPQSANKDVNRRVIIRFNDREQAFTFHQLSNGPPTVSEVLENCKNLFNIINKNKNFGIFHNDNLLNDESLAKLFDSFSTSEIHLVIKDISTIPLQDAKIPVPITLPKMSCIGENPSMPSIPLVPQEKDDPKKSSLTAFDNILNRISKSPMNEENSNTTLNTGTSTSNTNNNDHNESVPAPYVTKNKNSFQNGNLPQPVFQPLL
# Assay: PBM E-score (8-mer binding enrichment) (E-score (-0.5 to 0.5)); higher = stronger / more preferred TF binding
# Conditions: protein concentration: 200 nM; construct: GST-full length
# Procedure: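 Universal 'all 10-mer' protein binding microarrays (Agilent AMADID 015681) probed with GST-tagged S. cerevisiae TFs (full-length or DBD) made by in vitro transcription/translation (PURExpress), about 100-200 nM. Bound TF was detected with fluorescent anti-GST. Each ungapped 8-mer (which stands for itself and its reverse complement) is scored by the PBM enrichment score (E-score), a modified Wilcoxon-Mann-Whitney statistic from -0.5 to +0.5, computed with the Universal PBM Analysis Suite. Scale: above 0.35 generally sequence-specific binding.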
row,Sequence,PBM E-score
1,ATGGGCTC,0.272
2,CCAGTCGA,0.0785
3,GTCATGAC,0.31
4,GGCGACTA,0.212
5,CGCAGTCC,0.0797
6,ATCAAAGG,-0.0468
7,AGGACTCG,0.167
8,ACCCGATG,0.137
9,TCTGCCCA,-0.179
10,AACCTGAG,-0.0364
11,CATGTAGA,0.00603
12,ATACATAT,0.367
13,TGATTCAA,0.326
14,GTCGCGAA,0.0553
15,CTATGAAC,0.107
16,CCAGTCAC,0.296
17,AAGTCGCC,-0.0133
18,GGCCAGAA,-0.00605
19,TCAAGTCA,0.111
20,AACACACG,0.00318
21,CCTCAGTC,0.0647
22,AGGCATCG,-0.22
23,CGAACCAG,0.0659
24,CCACGAAC,0.101
25,CGACTACG,0.188

row,Sequence,PBM E-score
1,TGAATCCA,0.185
2,ACTCCACA,0.277
3,ATTACTCG,0.198
4,ACTGGCGA,0.124
5,GCTTGCGA,0.295
6,CTAGCTGA,0.0125
7,CGTGAGCC,0.0956
8,CGTATACG,0.107
9,CGGAATTA,-0.193
10,CGTCACCA,-0.036
11,ACAGCTCC,0.0267
12,CACTGCCG,0.173
13,ATTCACCG,0.159
14,GGTCGCGA,0.194
15,AACTCACG,0.109
16,ACTCGCGA,0.227
17,CACTTGAA,-0.042
18,AACCGCGT,0.0481
19,AACTCATA,0.141
20,AGTCATCC,0.464
21,ATGATTAG,0.317
22,ACGTCACC,-0.0531
23,ATTAGCAA,0.124
24,AAAGTCAT,0.256
25,ATATTATG,0.324

row,Sequence,PBM E-score
1,CCAGGCAA,-0.034
2,CAAGTCAA,-0.0643
3,AATGTTGA,0.043
4,CAGAAGAG,-0.189
5,ACTTAGAC,-0.127
6,CACAGCCC,-0.0755
7,GGTCTTTA,-0.0868
8,AAGCACTA,-0.0763
9,GCTAGTCC,-0.158
10,GTTCACTA,-0.133
11,ATACTGAG,0.302
12,AACCACCT,0.0827
13,AGTCAGGC,0.404
14,ATTCAGGG,0.108
15,CGAGTCTC,0.0296
16,GGAGTCAA,0.354
17,AGGGTCAC,-0.0656
18,ACATGAGA,0.273
19,ATTCATCC,0.0498
20,AACTCCGC,-0.0635
21,CATTGGCG,0.00375
22,AAAGCCAT,-0.0236
23,ATAATCAT,0.389
24,AAAGACGC,-0.154
25,ATGATTTC,0.249

row,Sequence,PBM E-score
1,GCACTTGA,-0.145
2,CACAGACA,0.0563
3,CCGTGCCG,-0.00022
4,GTACCTAA,-0.0816
5,GCGAAGAA,-0.191
6,CAAGTAAG,-0.123
7,AGGTGGAG,-0.191
8,ACACTATA,0.152
9,GATCAGTA,0.121
10,TAGTCGGA,0.203
11,GAGGTTGA,-0.131
12,GGTGGGAA,0.04
13,CAATCTAA,-0.13
14,GATCCCTA,-0.0993
15,AATCACTC,0.115
16,AGTCATCA,0.439
17,CTGTGTGC,0.177
18,GCGGTCAC,-0.00992
19,ACACCCAT,0.191
20,CCCCCTCC,-0.0898
21,AGTCGCGA,0.305
22,AGTCGCCC,0.346
23,AGTATGAA,0.203
24,ACCAGTCC,-0.0311
25,CTTCGACA,-0.0949

row,Sequence,PBM E-score
1,AGTCGACC,-0.0312
2,CGTCGCGC,0.0614
3,ACTGTAGA,0.0811
4,CGAATCTC,-0.0376
5,ACAGTCAG,0.228
6,CACTCCAC,0.0458
7,GTTAATCA,0.296
8,GTGACCCA,0.267
9,AGACTCCG,0.225
10,CCCGGACG,-0.133
11,AATCACAC,0.316
12,GATCAACA,-0.0766
13,AATGTCTC,0.137
14,AAAGGTTA,-0.357
15,CTTTATCA,-0.157
16,ATCCGGAC,-0.192
17,CTGAGCCA,0.247
18,CGTAGTAA,-0.095
19,TGACTCCA,0.48
20,CAACTCAC,0.263
21,ACTCTTTC,-0.172
22,AACCGCGA,0.278
23,CGTAGTCA,0.372
24,ACTCATGC,0.322
25,AAACCAGT,0.0233

row,Sequence,PBM E-score
1,AACTAGAA,-0.115
2,AGGAGTCC,0.165
3,GCTCTGCA,-0.201
4,ACATAGTG,0.314
5,GATCCATC,0.194
6,CGAGCGAG,0.262
7,CCCGCCCC,0.329
8,ACTCTCAT,0.027
9,TCTAGTCA,0.218
10,GAACAATC,-0.0437
11,CGTGAAAC,-0.243
12,AAGAGGTA,0.0122
13,CGGCAGCC,0.282
14,AAGGAGTC,0.203
15,GCTCATCA,0.109
16,ACCCAGGT,0.0206
17,CCTATCTA,-0.245
18,ACCCCAAG,-0.0964
19,CCGAATCC,0.0952
20,AGTCGCGC,0.374
21,CCTCATCG,0.0284
22,GTTTGAAA,-0.0935
23,ATTCACAG,-0.0154
24,CGGAGGAC,0.00537
25,ACGACTTG,-0.0454

row,Sequence,PBM E-score
1,GAATTTGC,-0.0954
2,CATGCATC,0.28
3,CTGATTGC,0.035
4,CGTTTCAG,-0.0522
5,AGGAGGGG,0.284
6,AGCAATAA,-0.0386
7,AAGACTCG,0.0518
8,CTTGATTA,0.0605
9,TCGACTCA,0.349
10,CAGACTAA,0.117
11,ACGAGTCG,0.322
12,CCGTGGCG,0.189
13,GTCACCGA,0.256
14,CCCAATAG,-0.0738
15,CCTCGGAG,0.00615
16,CTTGTAAA,-0.0609
17,TCTACTCA,0.112
18,GCACTCAC,-0.0104
19,GACTACCC,0.254
20,TATGATGA,0.286
21,GATATCGA,-0.0237
22,AGAGTCAC,0.43
